A number with no mark means an inactive call. Records with an inconclusive call do not appear. The source made the active and inactive calls. Unless noted, calls follow the shape of the dose curve; as a rule, active = well fitted curve in either direction with a large enough effect (not every such curve was filed as active); inconclusive = small, poorly fitted or top-dose-only effect, or another doubt; inactive = flat fitted curve, though single readings scatter.
How the values were obtained:
[1] = target: Lysosomal acid glucosylceramidase (Homo sapiens) (UniProt P04062); assay: Glucocerebrosidase-p2 (AID 348; in the data active = potency below about 10 µM; also: potency is read from the fitted curve at half-maximal effect); conditions: purified GBA, blue fluorogenic substrate, 40 min
Chain of Lysosomal acid glucosylceramidase (Homo sapiens) (P04062 whole entry, looked up): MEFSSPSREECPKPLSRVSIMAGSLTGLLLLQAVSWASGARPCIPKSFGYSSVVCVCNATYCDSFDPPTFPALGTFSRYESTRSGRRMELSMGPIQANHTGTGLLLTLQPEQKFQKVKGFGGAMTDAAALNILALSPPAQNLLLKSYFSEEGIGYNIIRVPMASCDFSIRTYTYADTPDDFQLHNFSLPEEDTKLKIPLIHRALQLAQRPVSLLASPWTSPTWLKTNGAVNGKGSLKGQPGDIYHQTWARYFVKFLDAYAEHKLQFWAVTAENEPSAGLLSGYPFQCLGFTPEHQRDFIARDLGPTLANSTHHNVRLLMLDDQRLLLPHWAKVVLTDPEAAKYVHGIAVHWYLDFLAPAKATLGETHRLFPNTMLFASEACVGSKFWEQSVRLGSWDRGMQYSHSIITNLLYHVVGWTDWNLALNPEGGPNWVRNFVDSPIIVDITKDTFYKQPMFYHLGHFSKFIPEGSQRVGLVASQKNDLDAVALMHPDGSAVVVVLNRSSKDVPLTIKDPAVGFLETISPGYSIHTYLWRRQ
In short: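 Normal human glucocerebrosidase (0.2 nM) with blue fluorogenic substrate (80 uM final) in citrate/phosphate pH 5.9 with 10mM sodium taurocholate, 0.01% tween-20; 40 min RT, NaOH/glycine stop; fluorescence Ex 365/Em 440; AC50 from a titration from 0.6 nM upwards.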

[2] = AP1 Signaling Pathway (AID 357); conditions: ME-180 AP-1-bla reporter, EGF-induced, beta-lactamase ratio, 5 h; at 7.69 µM (top of the series) unless noted;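 also: ME-180 reporter cells stimulated with EGF at its EC50 level; % is scaled to controls: 0 for no effect and ±100 for the full control effect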
In short: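 Cells are seeded overnight, exposed to compound titrations and an EC50 level of EGF for 5 hours at 37 °C, then loaded with CCF4 dye for 2.5 hours. Beta-lactamase activity under the AP-1 element is read as a blue/green ratio.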

[3] = target: Cytochrome P450 1A2 (Homo sapiens) (UniProt P05177); assay: p450-cyp1a2 (AID 410; calls by dose curve; also: potency is read from the fitted curve at half-maximal effect;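 as to activity change, negative = inhibition: -100% = full effect of reference inhibitor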); conditions: recombinant CYP1A2, luciferin-ME demethylation, luminescence; series mostly up to 57 µM
Chain of Cytochrome P450 1A2 (Homo sapiens) (P05177 whole entry, looked up): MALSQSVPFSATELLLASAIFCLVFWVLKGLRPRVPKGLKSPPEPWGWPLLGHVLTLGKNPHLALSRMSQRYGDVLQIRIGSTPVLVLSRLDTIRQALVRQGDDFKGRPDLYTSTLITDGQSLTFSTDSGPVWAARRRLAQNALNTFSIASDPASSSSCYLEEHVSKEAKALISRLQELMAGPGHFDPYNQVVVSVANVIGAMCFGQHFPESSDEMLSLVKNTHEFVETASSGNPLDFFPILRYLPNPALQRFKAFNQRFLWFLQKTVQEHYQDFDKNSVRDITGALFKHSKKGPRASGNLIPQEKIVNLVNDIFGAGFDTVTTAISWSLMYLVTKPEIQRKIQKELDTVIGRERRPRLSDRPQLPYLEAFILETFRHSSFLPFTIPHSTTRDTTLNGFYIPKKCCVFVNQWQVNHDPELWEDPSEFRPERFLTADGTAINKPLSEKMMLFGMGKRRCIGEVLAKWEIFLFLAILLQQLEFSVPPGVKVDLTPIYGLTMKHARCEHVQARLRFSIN
In short: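 O-Demethylation of luciferin 6' methyl ether by human CYP1A2 is monitored as luciferase luminescence. Substrate sits at Km (100uM); enzyme is 20nM. Values are scaled to 57 uM furafylline as maximal inhibition.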

[4] = NFAT Signaling Pathway (AID 444); conditions: Jurkat NFAT-bla M1, carbachol, beta-lactamase ratio, 5 h; at 7.69 µM (top of the series) unless noted;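 also: carbachol stimulus at about its EC50 of 1 µM final; % is scaled to controls: 0 for no effect and ±100 for the full control effect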
In short: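 Jurkat cells carrying an NFAT-driven β-lactamase reporter and co-transfected muscarinic M1 receptor were treated with compound plus carbachol (1 uM final, an EC50 level) for 5 h at 37 °C. CCF4 loading followed for 1 h at RT; 460/530 nm ratio gave %activity.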

[5] = target: Glucocorticoid receptor (Homo sapiens) (UniProt P04150); assay: GR-EFC Redistribution (AID 451; calls by dose curve; also: potency is read from the fitted curve at half-maximal effect); conditions: CHO-K1 GR-EFC translocation, beta-gal luminescence, 2 h
Chain of Glucocorticoid receptor (Homo sapiens) (P04150 whole entry, looked up, the tested form may be a part): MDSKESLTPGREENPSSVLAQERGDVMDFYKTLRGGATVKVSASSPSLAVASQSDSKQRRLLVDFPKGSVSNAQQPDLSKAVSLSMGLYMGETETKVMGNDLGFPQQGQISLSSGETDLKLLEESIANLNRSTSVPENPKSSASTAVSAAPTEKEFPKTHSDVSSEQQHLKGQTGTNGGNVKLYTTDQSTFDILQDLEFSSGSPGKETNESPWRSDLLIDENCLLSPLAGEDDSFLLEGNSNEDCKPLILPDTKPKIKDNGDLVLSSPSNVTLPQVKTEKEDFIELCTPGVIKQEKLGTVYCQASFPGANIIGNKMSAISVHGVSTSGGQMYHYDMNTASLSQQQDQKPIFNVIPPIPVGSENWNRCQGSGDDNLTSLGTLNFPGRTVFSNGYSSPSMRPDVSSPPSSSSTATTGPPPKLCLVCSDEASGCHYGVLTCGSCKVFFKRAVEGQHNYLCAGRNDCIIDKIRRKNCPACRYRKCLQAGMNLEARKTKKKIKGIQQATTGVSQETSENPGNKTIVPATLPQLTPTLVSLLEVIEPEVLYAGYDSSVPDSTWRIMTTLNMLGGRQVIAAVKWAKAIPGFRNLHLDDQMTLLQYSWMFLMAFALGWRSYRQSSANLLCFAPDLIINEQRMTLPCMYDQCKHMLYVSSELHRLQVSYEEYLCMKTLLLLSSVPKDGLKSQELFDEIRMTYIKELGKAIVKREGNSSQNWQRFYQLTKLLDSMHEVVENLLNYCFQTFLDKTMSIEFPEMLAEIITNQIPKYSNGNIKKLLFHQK
In short: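 CHO-K1 cells stably expressing nuclear-localized β-gal enzyme acceptor and GR fused C-terminally to the enzyme donor fragment; ligand-driven nuclear translocation restores β-gal by complementation. Compounds titrated up to 46 uM final, 2 h at 37 °C; luminescence read.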

[6] = target: 3',5'-cyclic-AMP phosphodiesterase 4B (Homo sapiens) (UniProt Q07343); assay: qHTS Assay for Inhibitors of PDE-IV (AID 607; active = well fitted activation curve with a large enough effect in the main read-out, with a control signal flat, not every such curve was filed as active; also: % of control where 0% means no effect); conditions: HEK293 ACTOne CNG channel cells, membrane potential fluorescence; series mostly up to 22.9 µM
Chain of 3',5'-cyclic-AMP phosphodiesterase 4B (Homo sapiens) (Q07343 whole entry, looked up): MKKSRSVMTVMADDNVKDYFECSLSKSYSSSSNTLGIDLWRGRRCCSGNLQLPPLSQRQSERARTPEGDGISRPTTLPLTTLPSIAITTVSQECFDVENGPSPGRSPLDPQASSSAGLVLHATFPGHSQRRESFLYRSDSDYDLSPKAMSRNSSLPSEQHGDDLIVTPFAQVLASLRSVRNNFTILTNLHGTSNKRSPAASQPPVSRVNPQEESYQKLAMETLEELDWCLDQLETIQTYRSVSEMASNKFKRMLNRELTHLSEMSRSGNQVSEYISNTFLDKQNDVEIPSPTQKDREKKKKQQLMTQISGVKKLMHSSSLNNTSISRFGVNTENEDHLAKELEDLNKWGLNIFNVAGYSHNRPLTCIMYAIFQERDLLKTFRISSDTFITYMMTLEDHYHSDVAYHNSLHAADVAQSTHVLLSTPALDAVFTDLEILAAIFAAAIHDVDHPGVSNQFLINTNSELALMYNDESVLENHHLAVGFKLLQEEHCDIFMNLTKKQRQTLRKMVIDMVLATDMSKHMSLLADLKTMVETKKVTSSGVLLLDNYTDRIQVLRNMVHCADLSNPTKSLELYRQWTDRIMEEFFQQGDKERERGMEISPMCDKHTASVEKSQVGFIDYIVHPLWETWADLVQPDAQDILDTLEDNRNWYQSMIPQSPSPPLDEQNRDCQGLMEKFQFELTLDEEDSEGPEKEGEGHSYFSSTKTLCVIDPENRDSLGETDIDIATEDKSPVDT
In short: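 Live HEK293 cells with a modified cyclic nucleotide-gated (CNG) channel report intracellular cAMP via membrane-potential dye fluorescence (ex 535/em 590 nm). Endogenous PDE-IV was targeted. Compounds were tested at up to 22.9 uM final; RO 20-1724 100 uM served as control.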

[7] = target: Cytochrome P450 3A4 (Homo sapiens) (UniProt P08684); assay: qHTS Assay for Activators of Cytochrome P450 3A4 (AID 885; active = well fitted curve in the direction sought with a large enough effect; an effect the other way counts as inactive or inconclusive; also: nearly all actives have a fitted effect of over 65% in size; also: potency is read from the fitted curve at half-maximal effect); conditions: recombinant CYP3A4, Luciferin-PPXE luminescence, 60 min; series mostly up to 57.1 µM
Chain of Cytochrome P450 3A4 (Homo sapiens) (P08684 whole entry, looked up): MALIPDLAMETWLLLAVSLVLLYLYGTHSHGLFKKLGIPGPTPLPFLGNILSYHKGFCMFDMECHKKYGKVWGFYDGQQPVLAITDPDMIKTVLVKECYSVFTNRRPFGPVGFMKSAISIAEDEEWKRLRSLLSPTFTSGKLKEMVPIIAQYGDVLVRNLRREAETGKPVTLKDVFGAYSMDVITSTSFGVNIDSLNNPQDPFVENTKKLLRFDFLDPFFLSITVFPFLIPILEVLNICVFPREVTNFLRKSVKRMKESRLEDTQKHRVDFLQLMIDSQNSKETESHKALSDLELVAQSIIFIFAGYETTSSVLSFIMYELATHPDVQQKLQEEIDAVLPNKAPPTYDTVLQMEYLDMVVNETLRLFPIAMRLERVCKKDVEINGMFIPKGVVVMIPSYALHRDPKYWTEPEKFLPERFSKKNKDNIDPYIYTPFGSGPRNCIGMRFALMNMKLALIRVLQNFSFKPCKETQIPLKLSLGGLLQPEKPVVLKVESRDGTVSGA
In short: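 Using 20nM recombinant human CYP3A4 in potassium phosphate (200mM), substrate Luciferin-PPXE at 25uM, luminescent luciferin detection followed a 60-min RT NADPH reaction; data scaled to 57 uM ketoconazole.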

[8] = Primary qHTS for small molecule stabilizers of the endoplasmic reticulum resident proteome: Secreted ER Calcium Modulated Protein (SERCaMP) assay (AID 1508630; active = well fitted curve in the direction sought with a large enough effect; an effect the other way counts as inactive or inconclusive; also: % is scaled to controls: 0 for no effect and ±100 for the full control effect); conditions: SH-SY5Y GLuc-SERCaMP (Gaussia luciferase released on ER calcium loss) secretion, thapsigargin, luminescence; series mostly up to 38.4 µM
In short: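 The SH-SY5Y reporter protocol was run at 3 concentrations up to 38.3 uM (primary) or 11 concentrations (follow-up): 16 h compound, 100 nM thapsigargin for 4 h, then extracellular luciferase luminescence.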

[9] = Stat Signaling Pathway (AID 446); conditions: ME-180 (cervical carcinoma) SIE beta-lactamase reporter, IL-6 stimulated, 5 h; at 7.69 µM (top of the series) unless noted;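 also: ME-180 cervical cancer cells given 40 pM IL-6 alongside compound; SIE-controlled beta-lactamase reporter measured as 460/530 nm FRET emission ratio; % is scaled to controls: 0 for no effect and ±100 for the full control effect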
In short: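 Overnight-plated ME-180 cells bearing a STAT Inducible Element beta-lactamase reporter; 5 h co-exposure to compound and 40 pM IL-6; values normalized to 300 pM IL-6 and 125 nM JAK inhibitor controls.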

[10] = target: Mitogen-activated protein kinase 10 (Mus musculus) (UniProt Q61831); assay: JNK3 AlphaScreen Assay (AID 530); conditions: JNK3 lysate, c-Jun phosphorylation; series mostly up to 57.1 µM
In short: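 Phosphorylation of biotinylated GST-cJun(1-79) at Ser73 is measured by AlphaScreen proximity luminescence. Enzyme is JNK3 in HepG2 lysates activated with interleukin-1beta and tumor necrosis factor alpha; ATP is 10 uM final.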

[11] = target: Cytochrome P450 3A4 (Homo sapiens) (UniProt P08684); assay: qHTS Assay for Inhibitors and Substrates of Cytochrome P450 3A4 (AID 884; active = well fitted curve in the direction sought with a large enough effect; an effect the other way counts as inactive or inconclusive; also: nearly all actives have a fitted effect of over 50% in size; also: potency is read from the fitted curve at half-maximal effect); conditions: recombinant CYP3A4, Luciferin-PPXE luminescence; series mostly up to 57.1 µM
In short: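 Luminescent readout of luciferin produced by CYP3A4 (20 nM) dealkylation of Luciferin-PPXE, 25 uM (its KM). NADPH-driven reaction ran 60 min at RT after 10 min compound preincubation; data scaled to 57 uM ketoconazole as 100% inhibition.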

[12] = target: Cytochrome P450 2D6 (Homo sapiens) (UniProt P10635); assay: qHTS Assay for Inhibitors and Substrates of Cytochrome P450 2D6 (AID 891; active = well fitted curve in the direction sought with a large enough effect; an effect the other way counts as inactive or inconclusive; also: nearly all actives have a fitted effect of over 60% in size; also: potency is read from the fitted curve at half-maximal effect); conditions: recombinant CYP2D6, luciferin-ME EGE luminescence; series mostly up to 57.1 µM
Chain of Cytochrome P450 2D6 (Homo sapiens) (P10635 whole entry, looked up): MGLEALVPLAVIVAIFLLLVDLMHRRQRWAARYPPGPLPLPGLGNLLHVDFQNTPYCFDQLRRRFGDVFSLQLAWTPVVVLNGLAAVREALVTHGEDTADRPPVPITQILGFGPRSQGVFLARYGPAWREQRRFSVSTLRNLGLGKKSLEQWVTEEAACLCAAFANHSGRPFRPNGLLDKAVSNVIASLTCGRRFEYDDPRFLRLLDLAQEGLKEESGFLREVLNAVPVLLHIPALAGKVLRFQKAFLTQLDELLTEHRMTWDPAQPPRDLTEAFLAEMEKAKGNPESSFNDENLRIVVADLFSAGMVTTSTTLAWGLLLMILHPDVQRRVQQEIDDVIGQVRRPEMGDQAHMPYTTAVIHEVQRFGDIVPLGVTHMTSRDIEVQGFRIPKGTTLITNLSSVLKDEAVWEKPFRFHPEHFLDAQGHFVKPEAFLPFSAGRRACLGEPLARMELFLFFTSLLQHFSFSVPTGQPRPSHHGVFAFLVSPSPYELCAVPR
In short: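 Luminescent read-out of luciferin formed by 5 nM human CYP2D6 demethylating 30 uM Luciferin-ME EGE (Km level) over 60 min at room temperature after NADPH regeneration addition. Data normalized to full inhibition by 1.43 uM quinidine.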

[13] = target: Cytochrome P450 2C19 (Homo sapiens) (UniProt P33261); assay: qHTS Assay for Inhibitors and Substrates of Cytochrome P450 2C19 (AID 899; active = well fitted curve in the direction sought with a large enough effect; an effect the other way counts as inactive or inconclusive; also: nearly all actives have a fitted effect of over 60% in size; also: potency is read from the fitted curve at half-maximal effect); conditions: recombinant CYP2C19, luciferin-H EGE luminescence; series mostly up to 57.1 µM
Chain of Cytochrome P450 2C19 (Homo sapiens) (P33261 whole entry, looked up): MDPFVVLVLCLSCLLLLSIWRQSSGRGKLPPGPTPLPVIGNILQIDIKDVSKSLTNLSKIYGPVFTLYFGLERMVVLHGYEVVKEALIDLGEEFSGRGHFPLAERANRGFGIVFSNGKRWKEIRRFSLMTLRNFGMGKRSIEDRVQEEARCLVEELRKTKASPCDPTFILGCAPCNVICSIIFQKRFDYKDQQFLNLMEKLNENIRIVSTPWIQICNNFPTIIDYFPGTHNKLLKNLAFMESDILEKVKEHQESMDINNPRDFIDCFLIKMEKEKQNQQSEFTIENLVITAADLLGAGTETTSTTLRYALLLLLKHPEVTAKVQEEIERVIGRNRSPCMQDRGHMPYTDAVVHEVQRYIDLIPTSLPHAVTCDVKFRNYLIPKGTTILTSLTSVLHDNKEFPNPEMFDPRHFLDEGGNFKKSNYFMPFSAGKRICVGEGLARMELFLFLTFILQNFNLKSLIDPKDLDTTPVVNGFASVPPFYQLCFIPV
In short: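 Human CYP2C19 (5nM) with Luciferin-H EGE at 10uM (its KM) in 50mM KPO4 was preincubated with compound for 10 min at 37C. NADPH regeneration started a 60 min 37C reaction. Luciferin was read by luminescence, normalized to 57uM ketoconazole.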

[14] = target: Glucocorticoid receptor (Homo sapiens) (UniProt P04150); assay: GR-GFP Redistribution (AID 450;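 active = compounds whose dose series gives a full or clear partial fitted curve of increased nuclear translocation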; also: potency is read from the fitted curve at half-maximal effect); conditions: U2OS GR-GFP nuclear translocation, laser cytometry, 2 h
[15] = Confirmation and Secondary Assay for Modulators of Hemoglobin Beta Chain Splicing at IVS2 654 locus (AID 910; active = well fitted curve in the direction sought with a large enough effect; an effect the other way counts as inactive or inconclusive;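 also: per-well total GFP intensity by laser scanning cytometry after 2-day treatment; % of control where 0% means no effect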); conditions: HeLa EGFP-654 splicing reporter, GFP fluorescence, 48 h; series mostly up to 38.3 µM
In short: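 HeLa cells stably carrying EGFP interrupted by mutant beta-globin IVS2-654 intron (CMV-driven) were treated with compound for 2 days at 37C; corrected splicing was scored as total peak GFP intensity per well (488 nm excitation, 500-520 nm emission).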

[16] = Confirmation and Secondary Assay for Modulators of Hemoglobin Beta Chain Splicing at IVS2 705 locus (AID 930; active = well fitted curve in the direction sought with a large enough effect; an effect the other way counts as inactive or inconclusive;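 also: HeLa cells stably expressing the EGFP-705 splicing reporter; GFP fluorescence per well restored by corrected splicing of the IVS2-705 intron in EGFP; % of control where 0% means no effect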); conditions: HeLa EGFP-705 splicing reporter, GFP fluorescence, 48 h; series mostly up to 38.3 µM
In short: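 Splice-correction reporter: EGFP cDNA split by beta-globin intron 2 bearing the 705 mutation, stably in HeLa. Compound incubation 2 days, 37C; fluorescent objects 5-250 µm summed per well.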

[17] = target: Ubiquitin carboxyl-terminal hydrolase 1 (Homo sapiens) (UniProt O94782); assay: Inhibitors of USP1/UAF1: Pilot qHTS (AID 504865; active = well fitted curve in the direction sought with a large enough effect; an effect the other way counts as inactive or inconclusive;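 also: rhodamine fluorescence freed from ubiquitin-rhodamine substrate followed over time; top concentration of the series differs between compounds; % is scaled to controls: 0 for no effect and ±100 for the full control effect; nearly all actives have a fitted effect of over 35% in size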); conditions: purified USP1/UAF1, Ub-rhodamine cleavage fluorescence; series mostly up to 54.9 µM
In short: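 USP1/UAF1 complex at 1 nM preincubated 15 min at room temperature with compound, then Ub-Rho substrate added at 150 nM final. Fluorescence (480/540 nm) read kinetically in 50 mM HEPES pH 7.8, 0.5 mM EDTA, 1 mM TCEP, 0.1 mg/ml BSA, 0.01% Tween-20.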

[18] = target: Cytochrome P450 2C9 (Homo sapiens) (UniProt P11712); assay: qHTS Assay for Inhibitors and Substrates of Cytochrome P450 2C9 (AID 883; active = well fitted curve in the direction sought with a large enough effect; an effect the other way counts as inactive or inconclusive; also: nearly all actives have a fitted effect of over 60% in size; also: potency is read from the fitted curve at half-maximal effect); conditions: recombinant CYP2C9, luciferin-H luminescence, 60 min; series mostly up to 57.1 µM
Chain of Cytochrome P450 2C9 (Homo sapiens) (P11712 whole entry, looked up): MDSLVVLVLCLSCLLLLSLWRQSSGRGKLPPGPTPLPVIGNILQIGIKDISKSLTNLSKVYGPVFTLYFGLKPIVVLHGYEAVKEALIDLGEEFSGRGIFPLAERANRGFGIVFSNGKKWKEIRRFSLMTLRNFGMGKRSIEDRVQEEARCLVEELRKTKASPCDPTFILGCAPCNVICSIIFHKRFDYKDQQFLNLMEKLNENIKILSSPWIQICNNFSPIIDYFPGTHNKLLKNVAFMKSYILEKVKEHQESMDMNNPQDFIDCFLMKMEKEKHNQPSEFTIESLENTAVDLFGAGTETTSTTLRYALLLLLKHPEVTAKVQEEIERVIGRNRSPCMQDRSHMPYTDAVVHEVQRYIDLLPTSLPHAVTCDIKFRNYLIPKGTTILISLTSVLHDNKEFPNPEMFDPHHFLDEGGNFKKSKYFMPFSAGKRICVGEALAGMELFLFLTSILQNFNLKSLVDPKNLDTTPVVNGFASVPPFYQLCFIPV
In short: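 Human CYP2C9 (10nM) hydroxylated Luciferin-H (100uM, at its KM) to luciferin in 25mM KPO4. Compound was preincubated 10 min at 37C, then NADPH regeneration started a 60 min reaction at 37C. Luminescence was read after detection reagent, normalized to 57uM sulphaphenazole.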

| Structure (SMILES) | Potency [1] [µM] | activity change, negative = inhibition [2] [%] | Potency [3] | activity change, negative = inhibition [4] [%] | Potency [5] [µM] | Potency [6] | Potency [7] | outcome [8] | activity, negative = inhibition [9] [%] | Potency [10] | Potency [11] | Potency [12] | Potency [13] | Potency [14] [µM] | Potency [15] | outcome [16] | Potency [17] | Potency [18] |
| --- | --- | --- | --- | --- | --- | --- | --- | --- | --- | --- | --- | --- | --- | --- | --- | --- | --- | --- |
| O=C(c1cnccn1)N1CCC2(CC1)CN(c1cccc(-c3ccccc3)c1)C2 | > 11.4 | -8.05 | 15.8 µM (active) | -5.73 | > 46 | inactive | inactive | inactive | – | – | – | – | – | – | – | – | – | – |
| O=S(=O)(c1ccccc1)N1CCC2(CCN(Cc3ccncc3)CC2)CC1 | > 11.4 | -0.758 | inactive | – | > 46 | inactive | inactive | inactive | 7.32 | inactive | 3.98 µM (active) | – | – | – | – | – | – | – |
| O=C(c1cnccn1)N1CCC2(CCCN(Cc3nccs3)C2)CC1 | > 11.4 | -20.7 | 15.8 µM (active) | – | > 46 | inactive | inactive | inactive | -4.76 | inactive | – | 7.94 µM (active) | – | – | – | – | – | – |
| N#Cc1ccc(CN2CCCC3(CCN(S(=O)(=O)c4ccccc4)CC3)C2)cc1 | > 11.4 | -11.3 | inactive | – | > 46 | inactive | inactive | inactive | -1.86 | inactive | 3.16 µM (active) | 0.631 µM (active) | – | – | – | – | – | – |
| O=S(=O)(c1ccccc1)N1CCC2(CCCN(Cc3ccncc3)C2)CC1 | > 11.4 | -20.2 | 12.6 µM (active) | – | > 46 | inactive | inactive | inactive | -3.44 | inactive | 3.98 µM (active) | – | 316 nM (active) | – | – | – | – | – |
| O=S(=O)(c1ccccc1)N1CCC2(CCCN(Cc3nccs3)C2)CC1 | > 11.4 | -17.2 | inactive | – | > 46 | inactive | inactive | inactive | -1.51 | inactive | 3.16 µM (active) | – | inactive | – | – | – | – | – |
| COCCNc1ccnc(-c2c(C)noc2C)n1 | > 11.4 | 3.45 | 2.51 µM (active) | – | > 46 | inactive | inactive | inactive | 5.3 | inactive | – | – | – | > 46 | inactive | inactive | inactive | – |
| COC(=O)N1CCC2(CC1)CCN(c1ccccn1)CC2 | > 11.4 | -8.66 | inactive | – | > 46 | inactive | 20 µM (active) | inactive | -8.24 | inactive | inactive | – | – | – | – | – | – | – |
| Cn1cccc1C(=O)N1CCC2(CCCN(c3ccccn3)C2)CC1 | > 11.4 | -9.86 | 20 µM (active) | – | > 46 | inactive | inactive | inactive | -6.89 | inactive | – | – | – | – | – | – | – | – |
| COC(=O)N1CCC2(CC1)CCN(c1ccncc1)CC2 | > 11.4 | 6.46 | inactive | – | > 46 | inactive | – | inactive | 20.2 | inactive | – | – | – | – | – | – | – | – |
| O=c1c(-c2cccc(Cl)c2)nc2cncnc2n1Cc1ccccc1Cl | > 11.4 | 15.6 | 2 µM (active) | – | > 46 | – | inactive | inactive | -2.1 | inactive | – | – | 5010 nM (active) | > 9.22 | – | – | – | 3.98 µM (active) |
| Cc1nc2cnc(Oc3cccc(Cl)c3)nc2n(CCc2ccccc2)c1=O | > 11.4 | 2.12 | 12.6 µM (active) | – | > 46 | – | – | inactive | 18.7 | inactive | – | – | – | > 9.22 | – | – | – | – |
| CC(C)NC(=O)N1CC[C@@]2(CCCN(C(=O)c3cccc(F)c3)C2)C1 | > 11.4 | -5.48 | inactive | 10.1 | > 46 | inactive | – | inactive | – | inactive | – | – | – | – | – | – | – | – |
| O=C(c1ccco1)N1CCC2(CCCN(c3ccccn3)C2)CC1 | > 11.4 | -0.937 | 10 µM (active) | – | > 46 | inactive | inactive | inactive | -3.59 | inactive | – | – | – | – | – | – | – | – |
| COc1ccccc1CN1CC2(CCN(S(=O)(=O)c3ccccc3)CC2)C1 | > 11.4 | 18.5 | inactive | – | > 46 | inactive | inactive | inactive | 7.2 | inactive | – | inactive | inactive | – | – | – | – | inactive |
| O=C(c1ccncc1)N1CCC2(CCCN(Cc3ccccc3)C2)CC1 | > 11.4 | -9.7 | inactive | – | > 46 | inactive | inactive | inactive | -8.26 | inactive | – | – | – | – | – | – | – | – |
